Assay outcomes from PubChem BioAssay.
Calpain2 inh: inhibitors of pig calpain II, primary screen, biochemical, fluorogenic peptide substrate, 1536-well; purified calpain II, 30 min; inhibition, % at 16 µM; 0.37% of 220,000 active; AID 1236, 2008;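 active = inhibition above about 50%, limit read from the data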
14-3-3 Bad inh: inhibitors of 14-3-3 zeta/Bad binding, primary screen, biochemical, TR-FRET, bovine 14-3-3 zeta; TR-FRET 14-3-3zeta/Dy647-pBad peptide displacement, 1 h; inhibition, % at 21.7 µM; 0.71% of 220,000 active;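 active = inhibition above about 70%, limit read from the data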;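 also: 0% = full 14-3-3 plus peptide FRET controls and 100% = background without 14-3-3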
TNF death inh: inhibitors of TNF-alpha triggered necroptosis, primary screen, cell-based, Jurkat FADD-/-, single concentration | Jurkat FADD-/- TNF necroptosis rescue, ATP luminescence, 24 h; 0 = TNF only, 100 = no-TNF cells | activation (protection from cell death), % at 10 µM | AID 463075, 2010 | 0.068% of 220,000 active;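 active = activation, meaning protection from cell death, of at least 50% relative to plate controls; inactive = activation below 50%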;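 also: necroptosis triggered by 40 ng/mL TNF-alpha added together with compound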
Efa HMGR inh: inhibitors of E. faecalis class II HMGR, primary screen, biochemical, Enterococcus faecalis. HMG-CoA reductase (Enterococcus faecalis, mvaE). purified E. faecalis HMGR, NADPH absorbance 340 nm kinetic. inhibition, % at 10 µM. 0.41% of 190,000 active. AID 1066, 2008;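 active = inhibition above a set limit, the median over all tested compounds plus 3 SD, cut at about 9.5% in these data; inconclusive = no clear call, values can overlap the other calls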;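 also: enzyme runs in reverse so mevalonate oxidation gives rising NADPH absorbance; 0% = complete reaction with DMSO and 100% = background rate lacking mevalonate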
ROMK mod: ROMK potassium channel modulators, primary screen, cell-based, thallium flux, MLSMR library | ATP-sensitive inward rectifier potassium channel 1 (Homo sapiens), P48048 | Tet-inducible ROMK, thallium flux fluorescence; actives lie on both sides | 2% of 130,000 active | B-score at 10 µM;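 active = signal ratio slope over the read window, or its plate-corrected B-score, at least 3 SD from the plate mean, either direction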;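 also: B-score of the F/F0 ratio slope over 7 to 12 s after thallium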
Target sequence (P48048 whole entry, looked up): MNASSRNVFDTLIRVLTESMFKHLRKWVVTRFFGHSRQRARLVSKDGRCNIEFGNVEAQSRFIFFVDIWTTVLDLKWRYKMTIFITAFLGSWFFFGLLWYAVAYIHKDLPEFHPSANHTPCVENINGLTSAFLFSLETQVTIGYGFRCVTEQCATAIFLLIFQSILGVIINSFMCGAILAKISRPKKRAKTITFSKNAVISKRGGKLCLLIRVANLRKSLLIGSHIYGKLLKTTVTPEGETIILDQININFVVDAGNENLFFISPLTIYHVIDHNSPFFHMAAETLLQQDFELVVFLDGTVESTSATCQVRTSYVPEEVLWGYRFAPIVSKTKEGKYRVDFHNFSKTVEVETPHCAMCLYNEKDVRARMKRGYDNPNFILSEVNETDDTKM
zVAD death inh: inhibitors of zVAD-triggered necroptosis, primary screen, L929 cells. L929 zVAD necroptosis rescue, ATP luminescence, 24 h; with zVAD 60 µM. viability rescue, % at 10 µM. 0.38% of 220,000 active. AID 1377, 2008;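 active = activation, scaled between plate controls, above about 75%, limit read from the data; inactive = activation under that limit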;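 also: 0% = zVAD with DMSO and 100% = DMSO alone without zVAD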
ROMK hit retest: ROMK channel modulator hit retest, confirmation, cell-based, thallium flux, duplicate, resupplied hits. shares compounds with ROMK mod. fluorescence ratio; active compounds read low. normalized thallium flux (F/F0 slope) at 10 µM. 54% of 3,000 active;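 active = Flux at 10 µM at least 3 SD below or above vehicle control mean in one or both replicates; inconclusive = no clear call, values can overlap the other calls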
* = called active by the depositor; i = inactive; ? = inconclusive; . = no result shown. Rows were chosen to be rich in hits. Some 3% of all compounds tested hit in one or more screens of this group.

SMILES	Calpain2 inh	14-3-3 Bad inh	TNF death inh	Efa HMGR inh	ROMK mod	zVAD death inh	ROMK hit retest
O=C(COC(=O)C12CC3CC(CC(C3)C1)C2)Nc1nccs1	25	7	2	2	0.98	4	.
CC(C)c1onc(C(=O)N2CCN(C(c3ccccc3)c3ccccc3)CC2)c1[N+](=O)[O-]	-21	-8	-1	1	0.069	.	.
COc1cc2c(cc1NC(=O)c1cccc(S(=O)(=O)N(C)C)c1)oc1ccccc12	-78	-4	7	3	-0.077	5	.
CCOC(=O)c1c(NC(=O)CSc2nc3ccccc3o2)sc(C(C)=O)c1C	-22	-25	0	0	-3.3*	1	0.059*
COc1ccc(NCc2nnc(SCC(=O)Nc3nc(-c4ccccc4)cs3)n2-c2ccccc2)cc1	-36	4	2	-13	-0.19	0	.
CCN1CCN(Cc2c(O)ccc3c2O/C(=C\c2ccc(C)cc2)C3=O)CC1	i	1	2	-4	-5.7*	9	0.04*
C(/C=C/c1ccccc1)=N/N1CCN(c2ccccc2)CC1	-22	3	-2	0	.	0	.
Cc1cnc(NC(=O)Cc2cccs2)s1	-33	-19	24	-9	-1.1	1	.
COc1ccc(NS(=O)(=O)c2ccc(NC(=O)c3ccc(CN4CCOCC4)cc3)cc2)cc1	-31	57	-10	-5	-0.68	3	.
O=C(CSCc1ccc(Cl)cc1)Nc1ccccc1O	37	-4	7	-1	2.3*	3	0.074
CSc1nc(C)cc(OCC(=O)N/N=C/c2ccccc2O)n1	-151	-17	-5	0	2.9*	4	0.081
CC(C)Nc1nc(NC(C)C)nc(SCC(N)=O)n1	-16	-10	0	-5	.	14	.
O=[N+]([O-])c1ccc(S(=O)(=O)CC(CN2CCOCC2)N2CCOCC2)cc1 (centres undefined)	-39	-20	7	-2	-0.45	0	.
O=C(Nc1ccc(Cl)cc1Cl)N1CCN(c2ncccn2)CC1	-3	3	0	-8	-3.8*	1	0.074
CN(C)C(=O)c1sccc1Oc1ccc(F)cc1[N+](=O)[O-]	9	-1	1	-3	-0.44	0	0.08
CCOC(=O)c1c(C)[nH]c(N=Nc2ccccc2C)c1C	-3	-1	2	-8	-0.28	0	.
Cc1ccc(C(=O)c2cc([N+](=O)[O-])ccc2N2CCCCC2)c(C)c1	14	-2	-6	-3	2.7*	-1	0.083
CNc1nc(-c2ccccc2)nc(-c2ccccc2)c1C#N	3	-4	0	-5	0.7	0	.
CCC(=O)Nc1cccc(NC(=S)NC(=O)c2ccc(Cl)cc2Cl)c1	3	-12	0	0	.	1	.
Cc1cc(N)c2cc(NC(=O)/C=C/c3ccccc3Cl)ccc2n1	13	20	-31	.	.	-3	0.055*
Cc1nc2cc(C(=O)OCC(=O)NC3CCS(=O)(=O)C3)ccc2n1-c1ccccc1 (centres undefined)	0	-7	1	-1	-0.057	-1	.
C=CCc1cccc2cc(C(=O)NC(C)(C)C)c(=O)oc12	-35	7	0	0	7.4*	0	0.072
Cc1ccc(OCCCCNC2CCCC(C)C2C)c(C)c1 (centres undefined)	39	48	2	-1	.	3	0.053*
Cc1cc2cc(CN(Cc3ccco3)C(=O)NCc3ccccc3)c(=O)[nH]c2cc1C	-19	-2	-1	0	-5.2*	0	0.059*
Fc1ccc(-c2cnn3c(-c4cccs4)ccnc23)cc1	-20	-2	2	-2	-2.3*	1	0.063*
OC(CNC1CCCCC1)COCCOc1ccc(Br)cc1 (centres undefined)	20	20	5	-6	-4.1*	3	0.059*
